Laboratory results published in PubChem BioAssay (EPA / NIEHS).
Calls of active or inactive are those of the source. The calls were made as follows: active = hit-call score of the fitted dose curve at least 0.9, where 1 is the maximum; inactive = score below 0.9.

How the values were obtained:
Details in all cases: mRNA level, 48 h; actives raise or lower the signal
[1] = read-out: Glutamate-cysteine ligase catalytic (GCLC), GCLC (gene 2729); assay: LTEA_HepaRG_GCLC: Life Technologies and Expression Analysis (LTEA) Assay for Glutamate-cysteine ligase catalytic (GCLC) using HepaRG (AID 2283498)
How it was run: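 Differentiated human HepaRG cells, plated 48 h then switched to serum-free induction medium, were exposed in duplicate for 48 h to 8 half-log concentrations topping at 100 uM in 0.5% DMSO. GCLC mRNA was quantified by qRT-PCR against ACTB, GAPDH and POLR2A.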

[2] = read-out: growth arrest and DNA damage 45 (GADD45G), GADD45G (gene 10912); assay: LTEA_HepaRG_GADD45G: Life Technologies and Expression Analysis (LTEA) Assay for growth arrest and DNA damage 45 (GADD45G) using HepaRG (AID 2283499)
How it was run: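 Human hepatic HepaRG line treated 48 h with chemicals (eight concentrations, half-log steps from 100 uM); transcript induction or repression of GADD45G scored by qRT-PCR versus DMSO vehicle.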

[3] = read-out: Glutamate-cysteine ligase regulatory (GCLM), GCLM (gene 2730); assay: LTEA_HepaRG_GCLM: Life Technologies and Expression Analysis (LTEA) Assay for Glutamate-cysteine ligase regulatory (GCLM) using HepaRG (AID 2283500)
How it was run: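 Human liver HepaRG cultures receive test chemicals for 48 hours at up to 100 uM in 0.5% DMSO. GCLM expression is measured by qRT-PCR and analysed for increases or decreases against vehicle.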

[4] = read-out: Heat shock 70 kDa protein 1 (HSPA1A), gene 3303; assay: LTEA_HepaRG_HSPA1A: Life Technologies and Expression Analysis (LTEA) Assay for Heat shock 70 kDa protein 1 (HSPA1A) using HepaRG (AID 2283502)
How it was run: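 HSPA1A induction in human HepaRG liver cells is measured after 48 h of chemical treatment (100 uM maximum, 0.5% DMSO vehicle). Expression comes from qRT-PCR normalized to endogenous controls.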

[5] = read-out: Hypoxia-inducible factor 1-alpha (Homo sapiens) (UniProt Q16665); assay: LTEA_HepaRG_HIF1A: Life Technologies and Expression Analysis (LTEA) Assay for Hypoxia-inducible factor 1 (HIF1A) Trancription factor using HepaRG (AID 2283503)
How it was run: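 HepaRG, 48 h exposure, 8-pt half-log series from 100 uM, 0.5% DMSO vehicle, duplicates. Readout: HIF1A transcript by qRT-PCR (Fluidigm array), housekeeping-normalised. Bidirectional curve fit vs DMSO baseline.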

[6] = read-out: 3-Hydroxy-3-Methylglutaryl-CoA Synthase 2 (HMGCS2), HMGCS2 (gene 3158); assay: LTEA_HepaRG_HMGCS2: Life Technologies and Expression Analysis (LTEA) Assay for 3-Hydroxy-3-Methylglutaryl-CoA Synthase 2 (HMGCS2) using HepaRG (AID 2283504)
How it was run: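 Expression of HMGCS2 in human HepaRG liver cells is measured by qRT-PCR 48 h after dosing (highest 100 uM, half-log series, 0.5% DMSO). Values come from bidirectional concentration-response fitting with DMSO as baseline.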

HGF (gene 3082) = assay: LTEA_HepaRG_HGF: Life Technologies and Expression Analysis (LTEA) Assay for Hepatocyte Growth Facto (HGF) using HepaRG (AID 2283505)
How it was run: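 Gain or loss of HGF mRNA in human HepaRG liver cells after 48 h chemical exposure; eight concentrations up to 100 uM with 0.5% DMSO vehicle, quantified by TaqMan qRT-PCR.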

[7] = read-out: Insulin Like Growth Factor 1 (IGF1), IGF1 (gene 3479); assay: LTEA_HepaRG_IGF1: Life Technologies and Expression Analysis (LTEA) Assay for Insulin Like Growth Factor 1 (IGF1) using HepaRG (AID 2283506)
How it was run: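 Using human HepaRG liver cells, IGF1 transcript induction or suppression is measured 48 h after dosing across eight concentrations capped at 100 uM. Values derive from bidirectional concentration-response fitting with DMSO as baseline.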

[8] = read-out: Intercellular Adhesion Molecule 1 (ICAM1), ICAM1 (gene 3383); assay: LTEA_HepaRG_ICAM1: Life Technologies and Expression Analysis (LTEA) Assay for Intercellular Adhesion Molecule 1 (ICAM1) using HepaRG (AID 2283507)
How it was run: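 Gain or loss of transcript in HepaRG hepatic cells is quantified by qRT-PCR after 48 h chemical exposure (up to 100 uM, half-log steps), with DMSO as baseline.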

[9] = read-out: Insulin-like growth factor-binding protein 1 (IGFBP1), IGFBP1 (gene 3484); assay: LTEA_HepaRG_IGFBP1: Life Technologies and Expression Analysis (LTEA) Assay for Insulin-like growth factor-binding protein 1 (IGFBP1) using HepaRG (AID 2283508)
How it was run: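 mRNA induction or loss was quantified by qRT-PCR after 48 h chemical exposure of human HepaRG cells, with 0.5% DMSO as vehicle and baseline. Concentration-response over eight points up to 100 uM.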

[10] = read-out: Interleukin 6 (IL6), IL6 (gene 3569); assay: LTEA_HepaRG_IL6: Life Technologies and Expression Analysis (LTEA) Assay for Interleukin 6 (IL6) using HepaRG (AID 2283509)
How it was run: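 Differentiated human HepaRG cells, plated 48 h then switched to serum-free induction medium, were exposed in duplicate for 48 h to eight half-log concentrations up to 100 uM in 0.5% DMSO. IL6 mRNA measured by qRT-PCR, normalized to ACTB/GAPDH/POLR2A.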

[11] = read-out: Interleukin 6 Receptor (IL6R), IL6R (gene 3570); assay: LTEA_HepaRG_IL6R: Life Technologies and Expression Analysis (LTEA) Assay for Interleukin 6 Receptor (IL6R) using HepaRG (AID 2283510)
How it was run: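 Concentration-response in human liver HepaRG cells: eight concentrations from 100 uM downward by half-logs, 48 h exposure, 0.5% DMSO vehicle. IL6R mRNA change measured by qRT-PCR and fitted in both directions relative to vehicle.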

[12] = read-out: Potassium channel subfamily K member 1 (KCNK1), KCNK1 (gene 3775); assay: LTEA_HepaRG_KCNK1: Life Technologies and Expression Analysis (LTEA) Assay for Potassium channel subfamily K member 1 (KCNK1) using HepaRG (AID 2283511)
How it was run: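 Differentiated human HepaRG cells in serum-free induction medium were exposed in duplicate for 48 h to 8 half-log concentrations up to 100 uM in 0.5% DMSO. KCNK1 mRNA was measured by TaqMan qRT-PCR, normalized to ACTB, GAPDH and POLR2A, and fitted bidirectionally versus DMSO.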

[13] = read-out: Keratin 19 (KRT19), KRT19 (gene 3880); assay: LTEA_HepaRG_KRT19: Life Technologies and Expression Analysis (LTEA) Assay for Keratin 19 (KRT19) using HepaRG (AID 2283512)
How it was run: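 Gene-expression endpoint in the human liver line HepaRG after 48 h exposure to up to 100 uM test chemical with 0.5% DMSO vehicle; KRT19 mRNA by qRT-PCR, analyzed bidirectionally versus DMSO.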

[14] = read-out: JUN Transcription Factor, JUN (gene 3725); assay: LTEA_HepaRG_JUN: Life Technologies and Expression Analysis (LTEA) Assay for JUN Transcription Factor using HepaRG (AID 2283513)
How it was run: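 Human HepaRG liver cells receive test chemicals in 0.5% DMSO for 48 h across an eight-point range topping at 100 uM. Expression changes in JUN are scored in both directions against the DMSO vehicle.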

[15] = read-out: Lipase C (LIPC), LIPC (gene 3990); assay: LTEA_HepaRG_LIPC: Life Technologies and Expression Analysis (LTEA) Assay for Lipase C (LIPC) using HepaRG (AID 2283514)
How it was run: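 Differentiated human HepaRG cells in serum-free induction medium were exposed in duplicate for 48 h to eight concentrations (top 100 uM, half-log steps, 0.5% DMSO). LIPC mRNA was quantified by TaqMan qRT-PCR, normalized to ACTB, GAPDH and POLR2A, with bidirectional fitting versus DMSO.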

[16] = read-out: Lipoprotein lipase (LPL), LPL (gene 4023); assay: LTEA_HepaRG_LPL: Life Technologies and Expression Analysis (LTEA) Assay for Lipoprotein lipase (LPL) using HepaRG (AID 2283515)
How it was run: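 Differentiated human HepaRG cells in serum-free induction medium were exposed in duplicate for 48 h to eight half-log concentrations (top 100 uM) in 0.5% DMSO. LPL mRNA was quantified by TaqMan qRT-PCR, normalized to ACTB, GAPDH and POLR2A.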

[17] = read-out: MicroRNA 122 (MIR122), gene 406906; assay: LTEA_HepaRG_MIR122: Life Technologies and Expression Analysis (LTEA) Assay for MicroRNA 122 (MIR122) using HepaRG (AID 2283516); also: the transcript read is the microRNA miR-122
How it was run: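 HepaRG, 48 h exposure, 8-pt half-log from 100 uM, 0.5% DMSO; TaqMan qRT-PCR; bidirectional fit vs DMSO.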

[18] = read-out: matrix metalloproteinase-10 (MMP10), MMP10 (gene 4319); assay: LTEA_HepaRG_MMP10: Life Technologies and Expression Analysis (LTEA) Assay for matrix metalloproteinase-10 (MMP10) using HepaRG (AID 2283517)
How it was run: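 HepaRG, collagen I, ~100,000 cells/well; serum-free induction medium; 48 h exposure, duplicate, 8-pt half-log to 100 uM, 0.5% DMSO. Readout: TaqMan qRT-PCR, normalized to ACTB/GAPDH/POLR2A; bidirectional fit vs DMSO.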

[19] = read-out: Glutathione S-transferase M3 (GSTM3), GSTM3 (gene 2947); assay: LTEA_HepaRG_GSTM3: Life Technologies and Expression Analysis (LTEA) Assay for Glutathione S-transferase M3 (GSTM3) using HepaRG (AID 2283501)
How it was run: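 Changes in GSTM3 expression, an oxidative-stress marker, were scored by bidirectional curve fitting against 0.5% DMSO vehicle. Human HepaRG cultures received chemicals for 48 h in duplicate, highest concentration 100 uM with half-log dilutions.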

Measured: AC50

Sequence of Hypoxia-inducible factor 1-alpha (Homo sapiens) (Q16665 whole entry, looked up): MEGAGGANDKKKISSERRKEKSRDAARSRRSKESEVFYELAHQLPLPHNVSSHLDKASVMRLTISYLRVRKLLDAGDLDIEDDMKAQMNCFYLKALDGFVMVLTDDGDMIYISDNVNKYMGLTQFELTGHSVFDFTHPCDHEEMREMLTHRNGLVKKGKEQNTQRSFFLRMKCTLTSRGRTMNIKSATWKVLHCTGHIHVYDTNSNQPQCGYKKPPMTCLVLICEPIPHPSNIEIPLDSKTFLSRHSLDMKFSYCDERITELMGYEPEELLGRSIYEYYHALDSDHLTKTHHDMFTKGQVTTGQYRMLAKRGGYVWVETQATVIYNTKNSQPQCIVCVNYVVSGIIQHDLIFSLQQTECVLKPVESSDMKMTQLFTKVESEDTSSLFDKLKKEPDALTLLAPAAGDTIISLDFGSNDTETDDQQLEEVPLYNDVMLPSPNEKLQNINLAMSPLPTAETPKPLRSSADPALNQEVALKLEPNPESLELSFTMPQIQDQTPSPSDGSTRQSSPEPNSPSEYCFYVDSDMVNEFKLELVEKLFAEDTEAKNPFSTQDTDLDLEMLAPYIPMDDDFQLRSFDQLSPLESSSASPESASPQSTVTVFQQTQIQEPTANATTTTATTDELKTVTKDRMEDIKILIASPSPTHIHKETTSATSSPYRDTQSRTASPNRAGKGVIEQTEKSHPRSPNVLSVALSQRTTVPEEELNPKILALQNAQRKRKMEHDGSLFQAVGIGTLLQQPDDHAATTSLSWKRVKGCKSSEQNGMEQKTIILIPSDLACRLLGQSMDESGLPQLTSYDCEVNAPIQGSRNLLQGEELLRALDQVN

OC[C@H]1O[C@@](CO)(O[C@H]2O[C@H](CO)[C@@H](O)[C@H](O)[C@H]2O)[C@@H](O)[C@@H]1O
not listed: [19]
inactive: all other assays above

C=CN1CCCC1=O
not listed: [16] | [19]
inactive: all other assays above

CCCCCCCCCCCCCCCCOS(=O)(=O)O
active: [7] 44.2 µM
not listed: [19]
inactive: all other assays above

OCCNCCO
active: [6] 75 µM | [13] 50 µM
not listed: [4] | [5] | [10] | [16]
inactive: all other assays above

O=C1CN(N=Cc2ccc([N+](=O)[O-])o2)C(=O)N1
active: [2] 71.6 µM | [3] 72.5 µM | [6] 72 µM | [7] 50 µM | [9] 33.4 µM | [13] 88.7 µM | [16] 91.3 µM
not listed: [4] | HGF (gene 3082) | [10]
inactive: all other assays above

c1ccc2ncccc2c1
not listed: [5] | [16]
inactive: all other assays above

OCCOCCOCCO
not listed: [4] | [5] | [10] | [16]
inactive: all other assays above
